# Screen size: about 5,500 compounds; about 2,000 (36%) were called active. About 18% were inconclusive and are not listed. This is one part of the list. Values without a mark were called inactive. Cut-off read from the data, not from the text of the source: active = normalized growth mostly below about 0.91 (no sharp cut-off); inconclusive = no clear call, values can overlap the other calls; inactive = mostly above about 0.92.
# Assay: chemical genetic growth profiling, strain panel (AID 1159580);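 note: tested at 20 µM; growth read once vehicle control cultures reached saturation at 30 °C; 1 = growth at the plate median or of vehicle wells; lower values mean less growth of the strain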
# Details: growth OD
# [1] = S. cerevisiae deletion strains, locus YAL013W, strain DEP1, stronger effect = lower value
# [2] = S. cerevisiae deletion strains, locus YBR229C, strain ROT2, stronger effect = lower value
# [3] = S. cerevisiae deletion strains, locus YDL101C, strain DUN1, stronger effect = lower value
# [4] = S. cerevisiae deletion strains, locus YDR150W, strain NUM1, stronger effect = lower value
# [5] = S. cerevisiae deletion strains, locus YEL061C, strain CIN8, stronger effect = lower value
# [6] = S. cerevisiae deletion strains, locus YGR078C, strain PAC10, stronger effect = lower value
# [7] = S. cerevisiae deletion strains, locus YHR030C, strain SLT2, stronger effect = lower value
# [8] = S. cerevisiae deletion strains, locus YHR087W, strain rtc3, stronger effect = lower value
# [9] = S. cerevisiae deletion strains, locus YJR043C, strain POL32, stronger effect = lower value
# [10] = S. cerevisiae deletion strains, locus YJR075W, strain HOC1, stronger effect = lower value
# [11] = S. cerevisiae deletion strains, locus YKL190W, strain CNB1, stronger effect = lower value
# [12] = S. cerevisiae deletion strains, locus YLR039C, strain RIC1, stronger effect = lower value
# [13] = S. cerevisiae deletion strains, locus YLR058C, strain SHM2 (second series), stronger effect = lower value
# [14] = S. cerevisiae deletion strains, locus YLR085C, strain ARP6, stronger effect = lower value
# [15] = S. cerevisiae deletion strains, locus YLR262C, strain YPT6, stronger effect = lower value
# [16] = S. cerevisiae deletion strains, locus YML094W, strain GIM5, stronger effect = lower value
# [17] = S. cerevisiae deletion strains, locus YMR219W, strain ESC1, stronger effect = lower value
# [18] = S. cerevisiae deletion strains, locus YMR263W, strain SAP30, stronger effect = lower value
# [19] = S. cerevisiae deletion strains, locus YMR307W, strain GAS1, stronger effect = lower value
# [20] = S. cerevisiae deletion strains, locus YNL153C, strain GIM3, stronger effect = lower value
# [21] = S. cerevisiae deletion strains, locus YNL298W, strain CLA4 (second series), stronger effect = lower value
# [22] = S. cerevisiae deletion strains, locus YNL322C, strain KRE1, stronger effect = lower value
# [23] = S. cerevisiae deletion strains, locus YNR030W, strain Alg12, stronger effect = lower value
# [24] = S. cerevisiae deletion strains, locus YOL006C, strain TOP1, stronger effect = lower value
# [25] = S. cerevisiae deletion strains, locus YPL055C, strain LGE1, stronger effect = lower value
# [26] = S. cerevisiae deletion strains, locus YPL241C, strain CIN2, stronger effect = lower value
# [27] = S. cerevisiae deletion strains, locus YPR135W, strain CTF4, stronger effect = lower value
smiles,measurement,setting,value
CN1C/C(=C\c2ccccc2Cl)C(=O)/C(=C/c2ccccc2Cl)C1,normalized growth,[1],0.953
same,normalized growth,[2],0.911 (active)
same,normalized growth,[3],0.825 (active)
same,normalized growth,[4],0.942
same,normalized growth,[5],0.699 (active)
same,normalized growth,[6],0.873 (active)
same,normalized growth,[7],0.27 (active)
same,normalized growth,[8],0.888 (active)
same,normalized growth,"S. cerevisiae deletion strains, locus YJL187C, strain SWE1, stronger effect = lower value",0.942
same,normalized growth,[9],0.971
same,normalized growth,[10],0.831 (active)
same,normalized growth,[11],0.789 (active)
same,normalized growth,[12],0.447 (active)
same,normalized growth,[13],0.958
same,normalized growth,[14],0.462 (active)
same,normalized growth,[15],0.655 (active)
same,normalized growth,[16],0.691 (active)
same,normalized growth,[17],0.909 (active)
same,normalized growth,[18],0.937
same,normalized growth,[19],0.419 (active)
same,normalized growth,[20],0.958
same,normalized growth,[21],0.523 (active)
same,normalized growth,[22],0.957
same,normalized growth,[23],0.756 (active)
same,normalized growth,[24],0.562 (active)
same,normalized growth,[25],0.92
same,normalized growth,[26],0.676 (active)
same,normalized growth,[27],0.422 (active)
CN(C)/C=C1\C(=O)c2ccccc2N(C)S1(=O)=O,normalized growth,[1],1
same,normalized growth,[2],0.994
same,normalized growth,"S. cerevisiae deletion strains, locus YCL061C, strain MRC1, stronger effect = lower value",0.999
same,normalized growth,[3],0.999
same,normalized growth,"S. cerevisiae deletion strains, locus YDL134C, strain PPH21, stronger effect = lower value",0.987
same,normalized growth,[4],1.02
same,normalized growth,[5],1.01
same,normalized growth,[6],0.982
same,normalized growth,[7],0.907
same,normalized growth,[8],0.954
same,normalized growth,[9],0.989
same,normalized growth,[10],0.949
same,normalized growth,[11],1.01
same,normalized growth,[12],0.84
same,normalized growth,[13],0.983
same,normalized growth,[14],1.06
same,normalized growth,[15],0.906
same,normalized growth,[16],1.02
same,normalized growth,[17],1
same,normalized growth,[18],1
same,normalized growth,[19],0.859
same,normalized growth,[20],0.997
same,normalized growth,[21],0.97
same,normalized growth,[22],0.999
same,normalized growth,[23],0.98
same,normalized growth,[24],0.946
same,normalized growth,[25],1.13
same,normalized growth,[26],1.01
same,normalized growth,[27],0.761
same,normalized growth,"S. cerevisiae strains, strain wild type, stronger effect = lower value",0.991

# Reference: PubChem BioAssay AID1159580 (chemical genetic matrix, 2015)
